# Results filed as inconclusive are left out. Calls of active or inactive are those of the source. The calls were made as follows, unless noted: active = hit-call score of the fitted dose curve at least 0.9, where 1 is the maximum; inconclusive = response in the unintended direction; inactive = score below 0.9.
# Key:
# [1] = test system: Sodium/Iodide Symporter (NIS), SLC5A5 (gene 6528); test: CPHEA_Stoker_NIS_Inhibition_RAIU: CPHEA's Radioactive Iodide Uptake (RAIU) Assay for Sodium/Iodide Symporter (NIS) Inhibition, Stoker and Laws Labs (AID 2283841)
# Procedure, shortened: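 Iodide uptake through human NIS is measured in an engineered HEK293T line. Cells take up 125I (329pM final) for 2 hours at room temperature alongside chemicals at 0.001–100uM. Retained radioactivity is counted, and the signal is expressed against DMSO controls.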
# [2] = CPHEA_Stoker_NIS_Cytotoxicity: Cytotoxicity Assessment for CPHEA's Radioactive Iodide Uptake (RAIU) Assay for Sodium/Iodide Symporter (NIS) Inhibition, Stoker and Laws Labs (AID 2283897)
# Procedure, shortened: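 ATP luminescence (Cell Titer Glo) measured viability, with loss of signal normalized to DMSO controls. Cells: hNIS-HEK293T-EPA, seeded 40 hours prior. Dosing: 0.001–100uM, 2 hours, room temperature, uptake buffer pH 7.4.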
# [3] = ATG_M_06_XSP2: Attagene TRANS-FACTORIAL Multi-Species (XSP2) HepG2 Assay for M06 Transcription Factor (Internal Marker) (AID 2283811);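 also: internal background marker reporter mRNA measured by RT-PCR and capillary electrophoresis; hits are increases in signal above the DMSO baseline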
# Procedure, shortened: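 Cells of the human liver line HepG2 carried transfected reporter transcription units and were treated for 24 h. Induced reporter transcripts were detected by fluorescence after RT-PCR and capillary electrophoresis, with activity fitted in the gain direction against DMSO.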
# [4] = test system: turtle Estrogen Receptor (ERa), gene 101933533; test: ATG_trERa_XSP2: Attagene TRANS-FACTORIAL Multi-Species (XSP2) HepG2 Assay for turtle Estrogen Receptor (ERa) (AID 2283812);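 also: actives raise reporter signal above DMSO so AC50 reflects agonist activity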
# Procedure, shortened: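 Readout is reporter mRNA quantified by RT-PCR with capillary electrophoresis after 24 h compound exposure, increase relative to DMSO. Uses transiently transfected human HepG2 liver cells carrying a chimeric turtle ERa-Gal4 receptor driving GAL4-UAS reporters.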
# [5] = target: Estrogen receptor beta (Homo sapiens) (UniProt Q92731); test: ATG_hERb_XSP2: Attagene TRANS-FACTORIAL Multi-Species (XSP2) HepG2 Assay for human Estrogen Receptor (ERb) (AID 2283813);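 also: actives raise reporter mRNA above DMSO so AC50 reflects agonist induction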
# Estrogen receptor beta (Homo sapiens), sequence (Q92731 whole entry, looked up, the tested form may be a part): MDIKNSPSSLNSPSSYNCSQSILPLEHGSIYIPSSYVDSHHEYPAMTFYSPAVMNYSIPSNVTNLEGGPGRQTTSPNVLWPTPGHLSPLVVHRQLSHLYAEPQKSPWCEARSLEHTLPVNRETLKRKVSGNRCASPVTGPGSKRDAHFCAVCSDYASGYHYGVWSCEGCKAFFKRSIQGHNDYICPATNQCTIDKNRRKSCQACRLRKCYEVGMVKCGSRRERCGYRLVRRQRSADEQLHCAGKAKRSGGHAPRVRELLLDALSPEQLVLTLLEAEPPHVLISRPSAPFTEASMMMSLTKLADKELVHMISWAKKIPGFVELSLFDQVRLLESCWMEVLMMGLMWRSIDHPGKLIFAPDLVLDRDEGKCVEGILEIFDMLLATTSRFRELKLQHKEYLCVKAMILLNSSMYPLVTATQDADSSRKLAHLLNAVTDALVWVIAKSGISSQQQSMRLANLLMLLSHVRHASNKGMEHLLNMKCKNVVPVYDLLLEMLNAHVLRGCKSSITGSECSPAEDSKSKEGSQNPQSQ
# Procedure, shortened: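 Transient TRANS reporter system in HepG2: after 24 h of chemical, RNA is reverse-transcribed, reporter cDNA amplified, FAM-labelled and sized by capillary electrophoresis. Induction of the human ERb-Gal4 reporter is measured relative to DMSO.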
# [6] = target: GAL4 Transcription Factor (Internal Marker), GAL4 (gene 855828) (UniProt P04386); test: ATG_GAL4_XSP2: Attagene TRANS-FACTORIAL Multi-Species (XSP2) HepG2 Assay for GAL4 Transcription Factor (Internal Marker) (AID 2283814);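 also: GAL4 reporter mRNA background control in MRTU transfected cells not a receptor target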
# GAL4 Transcription Factor (Internal Marker), GAL4 (gene 855828), sequence (P04386 whole entry, looked up, the tested form may be a part): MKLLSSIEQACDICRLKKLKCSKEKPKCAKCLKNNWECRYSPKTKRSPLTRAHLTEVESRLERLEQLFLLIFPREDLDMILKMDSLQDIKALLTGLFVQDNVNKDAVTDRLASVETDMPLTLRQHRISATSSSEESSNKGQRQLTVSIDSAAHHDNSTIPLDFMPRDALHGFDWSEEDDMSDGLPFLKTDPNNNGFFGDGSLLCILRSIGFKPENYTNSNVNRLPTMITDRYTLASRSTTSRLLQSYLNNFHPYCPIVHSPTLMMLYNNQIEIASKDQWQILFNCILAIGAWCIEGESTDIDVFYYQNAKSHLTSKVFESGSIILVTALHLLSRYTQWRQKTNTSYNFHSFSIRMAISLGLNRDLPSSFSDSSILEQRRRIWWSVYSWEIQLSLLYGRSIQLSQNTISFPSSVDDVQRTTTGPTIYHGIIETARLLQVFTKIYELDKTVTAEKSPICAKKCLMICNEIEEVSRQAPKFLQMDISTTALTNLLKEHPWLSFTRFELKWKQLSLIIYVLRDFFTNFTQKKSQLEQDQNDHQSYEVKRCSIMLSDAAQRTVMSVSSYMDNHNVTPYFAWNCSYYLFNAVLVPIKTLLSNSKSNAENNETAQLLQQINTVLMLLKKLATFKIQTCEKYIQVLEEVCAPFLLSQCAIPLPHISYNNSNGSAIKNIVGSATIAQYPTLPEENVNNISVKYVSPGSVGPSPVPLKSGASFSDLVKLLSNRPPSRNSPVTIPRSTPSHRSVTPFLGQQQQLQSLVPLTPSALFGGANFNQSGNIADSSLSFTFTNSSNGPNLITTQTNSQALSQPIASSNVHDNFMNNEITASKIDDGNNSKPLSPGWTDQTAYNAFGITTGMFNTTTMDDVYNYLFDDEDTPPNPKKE
# Procedure, shortened: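 Background-control readout: gain-of-signal fitted against DMSO. After 24 h exposure of transfected HepG2 (MRTU, GAL4-UAS reporters; 3 nM 6-alpha-fluorotestosterone, 1.5 nM norgestrel present), transcripts quantified by RT-PCR and capillary electrophoresis fluorescence.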
# [7] = target: chicken Estrogen Receptor (ERa), ESR1 (gene 396099) (UniProt P06212); test: ATG_chERa_XSP2: Attagene TRANS-FACTORIAL Multi-Species (XSP2) HepG2 Assay for chicken Estrogen Receptor (ERa) (AID 2283817);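 also: actives raise reporter signal above DMSO so AC50 reflects ER activation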
# chicken Estrogen Receptor (ERa), ESR1 (gene 396099), sequence (P06212 whole entry, looked up, the tested form may be a part): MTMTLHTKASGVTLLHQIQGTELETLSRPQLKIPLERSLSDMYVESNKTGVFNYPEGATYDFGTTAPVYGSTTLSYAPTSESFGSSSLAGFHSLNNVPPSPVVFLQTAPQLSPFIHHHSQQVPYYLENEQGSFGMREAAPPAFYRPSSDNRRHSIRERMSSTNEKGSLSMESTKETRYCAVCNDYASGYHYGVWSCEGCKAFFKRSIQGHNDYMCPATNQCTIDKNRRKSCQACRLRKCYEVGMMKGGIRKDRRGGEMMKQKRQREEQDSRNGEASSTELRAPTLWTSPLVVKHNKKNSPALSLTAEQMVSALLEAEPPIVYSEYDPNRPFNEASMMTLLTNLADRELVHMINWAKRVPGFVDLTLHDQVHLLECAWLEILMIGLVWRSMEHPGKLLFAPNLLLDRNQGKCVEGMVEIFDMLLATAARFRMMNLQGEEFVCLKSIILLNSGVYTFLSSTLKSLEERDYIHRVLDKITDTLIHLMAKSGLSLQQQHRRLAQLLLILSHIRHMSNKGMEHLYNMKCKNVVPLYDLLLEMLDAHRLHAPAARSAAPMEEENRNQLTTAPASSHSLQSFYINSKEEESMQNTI
# Procedure, shortened: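 Exogenous chicken ERa-Gal4 chimera activity was assessed in transfected human liver HepG2 cells after 24 h of treatment. Induced reporter mRNA was quantified fluorescently by capillary electrophoresis, with DMSO as baseline.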
# [8] = test system: zebrafish Estrogen Receptor (ER2a), gene 317734; test: ATG_zfER2a_XSP2: Attagene TRANS-FACTORIAL Multi-Species (XSP2) HepG2 Assay for zebrafish Estrogen Receptor (ER2a) (AID 2283818);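 also: hits raise reporter mRNA so AC50 reflects activation of zebrafish ER2a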
# Procedure, shortened: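 Multiplexed trans-reporter readout: RT-PCR then capillary electrophoresis of reporter transcripts after 24 h compound treatment. Human HepG2 carries transfected zebrafish ER2a-Gal4 chimera; 3 nM 6-alpha-fluorotestosterone plus 1.5 nM norgestrel present. Induction scored against DMSO.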
# [9] = test system: frog Estrogen Receptor (ER), gene 398734; test: ATG_frER1_XSP2: Attagene TRANS-FACTORIAL Multi-Species (XSP2) HepG2 Assay for frog Estrogen Receptor (ER) (AID 2283821);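 also: hits raise reporter mRNA above DMSO baseline so potency means agonist or activator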
# Procedure, shortened: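 Gain-of-signal mRNA reporter assay, HepG2 human liver cells, 24 h dosing; transcripts read by fluorescent RT-PCR fragment analysis, DMSO as negative control.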
# [10] = test system: zebrafish Estrogen Receptor (ER2b), gene 317733; test: ATG_zfER2b_XSP2: Attagene TRANS-FACTORIAL Multi-Species (XSP2) HepG2 Assay for zebrafish Estrogen Receptor (ER2b) (AID 2283823);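 also: fitted upward as reporter gain over DMSO so potency reflects activation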
# Procedure, shortened: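 HepG2 human liver cells transiently transfected with multiplexed GAL4-UAS reporter units expressing chimeric NR-Gal4 proteins; compounds dosed for 24 h. Reporter mRNA quantified by RT-PCR, 6-FAM labelling and capillary electrophoresis; gain-of-signal fitted against DMSO baseline.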
# [11] = test system: frog Estrogen Receptor (ER2), gene 100174814; test: ATG_frER2_XSP2: Attagene TRANS-FACTORIAL Multi-Species (XSP2) HepG2 Assay for frog Estrogen Receptor (ER2) (AID 2283828)
# Procedure, shortened: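 Induction of reporter mRNA, baseline set by DMSO, is the endpoint. The panel was run in transfected HepG2 cells over 24 h, with 3 nM 6-alpha-fluorotestosterone and 1.5 nM norgestrel present to stimulate androgen receptor.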
# [12] = target: Peroxisome proliferator-activated receptor gamma (Homo sapiens) (UniProt P37231); test: ATG_hPPARg_XSP2: Attagene TRANS-FACTORIAL Multi-Species (XSP2) HepG2 Assay for human Peroxisome Proliferator-activated Receptor gamma (PPARg) (AID 2283829);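 also: actives raise reporter mRNA above DMSO so AC50 reflects PPARg activation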
# Peroxisome proliferator-activated receptor gamma (Homo sapiens), sequence (P37231 whole entry, looked up, the tested form may be a part): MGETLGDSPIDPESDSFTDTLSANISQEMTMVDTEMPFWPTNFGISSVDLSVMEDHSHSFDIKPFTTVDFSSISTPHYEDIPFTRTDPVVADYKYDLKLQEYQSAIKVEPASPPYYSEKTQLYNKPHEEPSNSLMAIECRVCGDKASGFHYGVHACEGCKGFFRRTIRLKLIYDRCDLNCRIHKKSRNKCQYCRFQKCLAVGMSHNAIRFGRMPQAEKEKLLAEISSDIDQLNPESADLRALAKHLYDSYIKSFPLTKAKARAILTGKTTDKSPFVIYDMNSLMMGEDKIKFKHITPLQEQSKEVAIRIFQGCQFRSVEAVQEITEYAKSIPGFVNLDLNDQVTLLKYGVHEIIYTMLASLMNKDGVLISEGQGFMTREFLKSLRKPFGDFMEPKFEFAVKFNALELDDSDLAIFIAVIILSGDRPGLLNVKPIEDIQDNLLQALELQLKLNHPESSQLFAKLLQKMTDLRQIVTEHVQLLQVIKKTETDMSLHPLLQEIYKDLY
# Procedure, shortened: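 Reporter transcripts were measured by RT-PCR, fluorescent labeling, HpaI digestion and capillary electrophoresis, relative to DMSO, 24 h post-dosing. Transiently transfected HepG2 expressed NR-Gal4 chimeras regulating GAL4-UAS reporters; medium contained 3 nM 6-alpha-fluorotestosterone plus 1.5 nM norgestrel.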
# [13] = target: Nuclear receptor subfamily 1 group I member 2 (Mus musculus) (UniProt O54915); test: ATG_mPXR_XSP2: Attagene TRANS-FACTORIAL Multi-Species (XSP1) HepG2 Assay for mouse Pregnane X Receptor (PXR) (AID 2283831)
# Nuclear receptor subfamily 1 group I member 2 (Mus musculus), sequence (O54915 whole entry, looked up, the tested form may be a part): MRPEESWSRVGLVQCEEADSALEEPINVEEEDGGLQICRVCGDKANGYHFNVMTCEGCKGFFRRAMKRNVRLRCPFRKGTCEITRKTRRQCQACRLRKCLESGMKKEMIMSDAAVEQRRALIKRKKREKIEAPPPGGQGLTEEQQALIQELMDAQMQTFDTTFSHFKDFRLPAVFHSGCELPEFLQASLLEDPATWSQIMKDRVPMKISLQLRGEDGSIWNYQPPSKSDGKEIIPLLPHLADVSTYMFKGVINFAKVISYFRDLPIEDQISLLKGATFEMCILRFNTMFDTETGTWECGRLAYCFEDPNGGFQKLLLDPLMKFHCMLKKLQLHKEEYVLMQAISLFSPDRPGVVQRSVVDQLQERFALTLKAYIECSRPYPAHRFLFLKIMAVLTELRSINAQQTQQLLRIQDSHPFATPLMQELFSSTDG
# Procedure, shortened: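 Reporter transcripts measured after 24 h dosing by RT-PCR with 6-FAM labelling, HpaI digestion and capillary electrophoresis. Transiently transfected HepG2 with NR-Gal4 chimeras; increase over DMSO baseline scored.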
# [14] = target: zebrafish Thyroid Hormone Receptor alpha (TRa), thraa (gene 30670) (UniProt Q98867); test: ATG_zfTRa_XSP2: Attagene TRANS-FACTORIAL Multi-Species (XSP1) HepG2 Assay for zebrafish Thyroid Hormone Receptor alpha (TRa) (AID 2283832);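 also: actives raise zebrafish TRa-Gal4 reporter transcript above DMSO baseline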
# zebrafish Thyroid Hormone Receptor alpha (TRa), thraa (gene 30670), sequence (Q98867 whole entry, looked up, the tested form may be a part): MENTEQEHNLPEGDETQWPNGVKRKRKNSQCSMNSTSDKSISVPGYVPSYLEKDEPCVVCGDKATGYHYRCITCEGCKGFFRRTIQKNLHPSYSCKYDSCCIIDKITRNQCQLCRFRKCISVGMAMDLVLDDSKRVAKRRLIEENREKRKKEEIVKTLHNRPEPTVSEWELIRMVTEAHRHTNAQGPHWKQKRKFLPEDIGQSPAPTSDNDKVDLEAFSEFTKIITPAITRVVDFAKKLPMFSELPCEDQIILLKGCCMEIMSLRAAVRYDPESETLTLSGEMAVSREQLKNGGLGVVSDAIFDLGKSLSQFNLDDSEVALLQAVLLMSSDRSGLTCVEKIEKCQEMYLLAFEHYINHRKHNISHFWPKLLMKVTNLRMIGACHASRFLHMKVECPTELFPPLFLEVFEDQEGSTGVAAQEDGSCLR
# Procedure, shortened: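 Chimeric zebrafish TRa-Gal4 activity read in transfected human HepG2 as GAL4-UAS reporter transcripts, 24 h post-dose, via RT-PCR with labeled primer extension and capillary electrophoresis. Medium also carries 3 nM 6-alpha-fluorotestosterone and 1.5 nM norgestrel; DMSO baseline.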
# [15] = test system: turtle Thyroid Hormone Receptor, alpha (TRa), gene 101949057; test: ATG_trTRa_XSP2: Attagene TRANS-FACTORIAL Multi-Species (XSP1) HepG2 Assay for turtle Thyroid Hormone Receptor, alpha (TRa) (AID 2283834);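 also: hits raise reporter mRNA over the DMSO baseline so AC50 marks activators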
# Procedure, shortened: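 Turtle TRa-Gal4 chimera activity in transfected human HepG2 cells: reporter transcripts quantified by RT-PCR, 6-FAM labelling and capillary electrophoresis 24 h post-dosing; positive direction versus DMSO, medium containing 3 nM 6-alpha-fluorotestosterone and 1.5 nM norgestrel.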
# [16] = ATG_M_61_XSP2: Attagene TRANS-FACTORIAL Multi-Species (XSP2) HepG2 Assay for M61 Transcription Factor (Internal Marker) (AID 2283835; active = hit-call score of the fitted dose curve at least 0.9, where 1 is the maximum; inactive = score below 0.9;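 also: reporter mRNA of an internal background marker read by RT-PCR and capillary electrophoresis; active means a rise in signal above the DMSO baseline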)
# Procedure, shortened: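 Signal was mRNA induction detected as fluorescence after RT-PCR and capillary electrophoresis, analysed in the gain direction with DMSO as baseline. HepG2 cells transiently carrying reporter constructs received chemicals for 24 h.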
# [17] = target: zebrafish Thyroid Hormone Receptor beta (TRb), thrb (gene 30607) (UniProt Q9PVE4); test: ATG_zfTRb_XSP2: Attagene TRANS-FACTORIAL Multi-Species (XSP1) HepG2 Assay for zebrafish Thyroid Hormone Receptor beta (TRb) (AID 2283836)
# zebrafish Thyroid Hormone Receptor beta (TRb), thrb (gene 30607), sequence (Q9PVE4 whole entry, looked up, the tested form may be a part): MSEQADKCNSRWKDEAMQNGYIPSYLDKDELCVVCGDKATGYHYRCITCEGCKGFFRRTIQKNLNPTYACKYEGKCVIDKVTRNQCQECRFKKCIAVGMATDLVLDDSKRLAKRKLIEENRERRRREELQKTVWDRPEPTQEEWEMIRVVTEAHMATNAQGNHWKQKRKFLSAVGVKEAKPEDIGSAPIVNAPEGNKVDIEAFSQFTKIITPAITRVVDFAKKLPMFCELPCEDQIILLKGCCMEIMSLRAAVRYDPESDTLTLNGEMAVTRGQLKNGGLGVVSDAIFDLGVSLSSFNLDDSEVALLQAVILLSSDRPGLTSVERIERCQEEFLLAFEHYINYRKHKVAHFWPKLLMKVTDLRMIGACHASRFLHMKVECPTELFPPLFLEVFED
# Procedure, shortened: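 Reporter transcripts measured by RT-PCR, 6-FAM labelling, HpaI digestion and capillary electrophoresis after 24 h chemical exposure. Human HepG2 cells carry an exogenous zebrafish TRb-GAL4 chimera; medium included 3 nM 6-alpha-fluorotestosterone plus 1.5 nM norgestrel.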
# [18] = target: human Thyroid hormone Receptor beta (TRb), THRB (gene 7068) (UniProt P10828); test: ATG_hTRb_XSP2: Attagene TRANS-FACTORIAL Multi-Species (XSP2) HepG2 Assay for human Thyroid hormone Receptor beta (TRb) (AID 2283840);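 also: actives raise reporter mRNA so potency reflects agonist-like gain of signal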
# human Thyroid hormone Receptor beta (TRb), THRB (gene 7068), sequence (P10828 whole entry, looked up, the tested form may be a part): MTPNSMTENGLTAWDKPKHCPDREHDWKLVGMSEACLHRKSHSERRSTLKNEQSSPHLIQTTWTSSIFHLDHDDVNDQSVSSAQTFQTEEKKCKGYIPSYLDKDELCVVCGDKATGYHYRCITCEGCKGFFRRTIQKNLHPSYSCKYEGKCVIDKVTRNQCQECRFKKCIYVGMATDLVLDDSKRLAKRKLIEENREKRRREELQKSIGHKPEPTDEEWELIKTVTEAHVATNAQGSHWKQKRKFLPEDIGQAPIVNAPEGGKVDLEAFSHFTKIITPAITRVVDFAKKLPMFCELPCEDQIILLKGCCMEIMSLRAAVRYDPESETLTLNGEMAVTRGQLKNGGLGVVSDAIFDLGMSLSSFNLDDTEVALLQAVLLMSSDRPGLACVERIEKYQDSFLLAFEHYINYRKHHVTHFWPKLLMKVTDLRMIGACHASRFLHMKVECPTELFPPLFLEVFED
# Procedure, shortened: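 Activity of exogenous human TRb–Gal4 fusion measured by reporter mRNA from RT-PCR and capillary electrophoresis, 24 h after dosing transfected HepG2. 6-alpha-fluorotestosterone (3 nM) and norgestrel (1.5 nM) present. Gain-of-signal fit relative to DMSO.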
smiles,measurement,setting,value
Cc1cc(Cc2cc(C)cc(C(C)(C)C)c2O)c(O)c(C(C)(C)C)c1,outcome,[1],inactive
same,outcome,[2],inactive
NCCN,AC50,[1],4180 nM (active)
same,outcome,[2],inactive
C[C@]12CC[C@@H]3c4ccc(O)cc4CC[C@H]3[C@@H]1C[C@@H](O)[C@@H]2O,outcome,[3],inactive
same,AC50,[4],30.6 nM (active)
same,AC50,[5],10.2 nM (active)
same,outcome,[6],inactive
same,AC50,[7],72.5 nM (active)
same,AC50,[8],100 nM (active)
same,outcome,[9],inactive
same,AC50,[10],30.8 nM (active)
same,outcome,[11],inactive
same,outcome,[12],inactive
same,outcome,[13],inactive
same,outcome,[14],inactive
same,outcome,[15],inactive
same,outcome,[16],inactive
same,outcome,[17],inactive
same,outcome,[18],inactive
CCCCC(CC)C(=O)O (configuration not stated),outcome,[1],inactive
same,outcome,[2],inactive

# — PubChem BioAssay (EPA / NIEHS)
